Reference: PubChem BioAssay AID1645875 (National Center for Advancing Translational Sciences (NCATS), 2021)
Where “and” joins values, the source holds several entries; their conditions need not be identical. Equal values may be shown once. Inconclusive results are not listed. Calls of active or inactive are those of the source. Calls follow the shape of the dose curve; as a rule, active = well fitted inhibition curve with a large enough effect; inconclusive = small, poorly fitted or top-dose-only effect; inactive = no such curve, though single readings can be large or run the other way.

Biological target: N-terminal Xaa-Pro-Lys N-methyltransferase 1 (Homo sapiens) (UniProt Q9BV86)
Sequence (Q9BV86 whole entry, looked up): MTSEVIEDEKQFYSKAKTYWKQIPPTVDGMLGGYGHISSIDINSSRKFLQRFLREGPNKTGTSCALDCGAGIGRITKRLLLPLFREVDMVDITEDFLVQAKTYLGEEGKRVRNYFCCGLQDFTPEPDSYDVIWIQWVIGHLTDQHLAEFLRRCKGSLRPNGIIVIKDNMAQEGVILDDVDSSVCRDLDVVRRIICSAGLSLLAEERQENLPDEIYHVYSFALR
Assay: Orthogonal qHTS for Inhibitors of N-terminal methyltransferase 1 (NTMT1): ThioGlo Assay
Conditions: NTMT1 SAHH-coupled ThioGlo fluorescence, 30 min; series mostly up to 84.5 µM
Method in brief: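 125 nM NTMT1 pre-incubated 1 min at room temperature with titrated compounds, then 100 uM SAM, 10 uM SAHH and 15 uM ThioGlo3 (final) added. Fluorescence (ex 340/em 450 nm) read before and after 30 min in the dark, normalized to the initial background.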

Potency, active:
Cc1ccc(NC(=O)N2CCN(c3nc(N)nc4sc(-c5cccnc5)nc34)CC2)cc1 24.8 µM
CN(C)c1ccc(Nc2nc(N)n(C(=O)c3c(F)cccc3F)n2)cc1 4.94 µM
O=C1NC(=O)/C(=C/c2ccc(-c3ccc(F)cc3O)o2)S1 30.8 µM
FC(F)(F)c1cccc(N2CCN(C(=S)Nc3ccccn3)CC2)c1 1.54 µM
Cc1cccc(C)c1OCC(N)C(C)C (stereo not given) 1.54 µM
C[N+]1(C)CCC(OC(=O)C(c2ccccc2)c2ccccc2)CC1 2.74 µM
CCn1c(=O)c(-c2ccn[nH]2)cc2c(C)nc(N)nc21 49.4 µM
COc1cccc(C(=O)NCCNc2nc3cc(C)cc(C)c3cc2C#N)c1 44.1 µM
NCCOc1cc(C(=O)Nc2cc(OCCN)c3ccccc3n2)nc(C(=O)Nc2cc(OCCN)c3ccccc3n2)c1 19.4 µM
COc1c(C)c(C(=O)c2ccc(N)c(C(=O)O)c2)n2ccccc12 1.97 µM and 1.75 µM

Potency, inactive:
COc1ccc(C2=Nn3c(nnc3-c3ccccc3Cl)SC2)cc1OC1CCCC1
C[C@]12C[C@H](O)[C@H]3[C@@H](CCC4=CC(=O)CC[C@@]43C)[C@@H]1CC[C@@H]2C(=O)CO
COc1cc(CCc2ccc(OCC=C(C)C)cc2)cc(OC)c1OC
COc1ccc(-c2nnc3n2N=C(c2c(OC)cccc2OC)CS3)cc1OC
c1cc(CN2CCCCC2)cc(OCCCNc2nc3ccccc3s2)c1
